According to the supplement of paper PMC6992640:

The molecules below were run on WHIM30 (cells of a triple-negative basal-like breast cancer xenograft) (assay: cell viability of combination (% of vehicle); higher = less cytotoxic). Conditions: 1 µM; 72 h; partner dose: 10 nM.
Method: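 PDX cells were treated for 72 h with each drug at 1 µM plus carfilzomib (10 nM; 100 nM for WHIM2). Luciferase viability is expressed as percent of vehicle.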
Cc1cc(C(C#N)c2ccc(Cl)cc2)c(Cl)cc1NC(=O)c1cc(I)cc(I)c1[O-].[Na+] (stereo not given) [Closantel Sodium] + CC(C)C[C@H](NC(=O)[C@H](CCc1ccccc1)NC(=O)CN1CCOCC1)C(=O)N[C@@H](Cc1ccccc1)C(=O)N[C@@H](CC(C)C)C(=O)[C@@]1(C)CO1 [Carfilzomib] was tested, and the “cell viability of combination” value was 17.8.
With CCCCCCCCCCCC[N+](C)(C)CCOc1ccccc1.[Br-] [Domiphen Bromide] + CC(C)C[C@H](NC(=O)[C@H](CCc1ccccc1)NC(=O)CN1CCOCC1)C(=O)N[C@@H](Cc1ccccc1)C(=O)N[C@@H](CC(C)C)C(=O)[C@@]1(C)CO1 [Carfilzomib] the “cell viability of combination” value was 9.06.
CCCCCCCCCCCCCCCC[N+](C)(C)C.[Br-] [Cetrimonium Bromide (CTAB)] + CC(C)C[C@H](NC(=O)[C@H](CCc1ccccc1)NC(=O)CN1CCOCC1)C(=O)N[C@@H](Cc1ccccc1)C(=O)N[C@@H](CC(C)C)C(=O)[C@@]1(C)CO1 [Carfilzomib] was tested, and the “cell viability of combination” value was 12.
CCCCCCCCCCCCCCCC[n+]1ccccc1.[Cl-] [Cetylpyridinium Chloride] + CC(C)C[C@H](NC(=O)[C@H](CCc1ccccc1)NC(=O)CN1CCOCC1)C(=O)N[C@@H](Cc1ccccc1)C(=O)N[C@@H](CC(C)C)C(=O)[C@@]1(C)CO1 [Carfilzomib] was tested, and the “cell viability of combination” value was 11.9.
With Cc1cc(C(C#N)c2ccc(Cl)cc2)c(Cl)cc1NC(=O)c1cc(I)cc(I)c1O (stereo not given) [Closantel] + CC(C)C[C@H](NC(=O)[C@H](CCc1ccccc1)NC(=O)CN1CCOCC1)C(=O)N[C@@H](Cc1ccccc1)C(=O)N[C@@H](CC(C)C)C(=O)[C@@]1(C)CO1 [Carfilzomib] the “cell viability of combination” value was 16.8.
